NCOA2 inhibitor – human SRC2 (NCOA2) inhibition | Q15596 | HEK293 GAL4-SRC2 luciferase reporter, luminescence | inhibition, % at 9 µM | hit rate 0.17% among 370,000 | AID 651957;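 active means inhibition above the mean inhibition of all tested compounds plus 3 SD, set per campaign, cut at about 52% in these data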;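 further: 0% = DMSO treated cells and 100% = cells given Gossypol at 36 µM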
NR5A2 inv ag – NR5A2 inverse agonism in reporter assay; O00482; HEK293T StAR-luciferase reporter, LRH-1 transfected, 24 h; inhibition, % at 3.6 µM; hit rate 0.13% among 360,000; AID 602396;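 active means inhibition above the mean inhibition of all tested compounds plus 3 SD, cut at about 73% in these data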;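 further: 0% = DMSO wells and 100% = reporter-only cells lacking LRH-1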
NCOA1 inh – inhibits human SRC1 coactivator. inhibition, % at 3.6 µM. AID 588354. hit rate 0.12% among 360,000. Q15788. HEK293 GAL4-SRC1 luciferase reporter, luminescence;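 active means inhibition above the campaign mean plus 3 SD, with each screening campaign given its own cutoff, cut at about 60% in these data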;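 further: 0% = DMSO treated cells and 100% = gossypol at 36 µM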
NCOA3 inh – inhibitors of human steroid receptor coactivator 3 (SRC3). Q9Y6Q9. HEK293 GAL4-SRC3 luciferase reporter, luminescence. inhibition, % at 3.6 µM. hit rate 0.17% among 360,000. AID 588352;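 active means inhibition above a per-campaign cutoff, the mean of all compounds plus 3 SD, cut at about 60% in these data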;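 further: 0% = DMSO-treated cells and 100% = gossypol-treated cells at 36 µM; higher means less SRC3-driven luciferase light from the GAL4 reporter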
COUP-TFII inh – blocks human COUP-TFII nuclear receptor; inhibition, % at 8.6 µM; HEK293T NGFI-A luciferase reporter, luminescence; P24468; hit rate 0.7% among 370,000;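 active means inhibition above a per-plate cutoff, mean inhibition of test wells between control levels plus 3 SD, cut at about 38% in these data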;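 further: cells cotransfected with COUP-TFII expression vector driving the NGFI-A reporter; 0% = median of COUP-TF2 test wells and 100% = reporter-only cells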
Gli-Sufu antag – antagonists of Gli-Sufu signaling; Sufu-KO-LIGHT fibroblasts, Gli luciferase reporter luminescence; inhibition, % at 5 µM; hit rate 0.74% among 340,000;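 active means inhibition above about 55%, limit read from the data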;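 further: 0% = DMSO-treated cells and 100% = wells with medium but no cells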
Gli antag conf – Gli-SUFU antagonism confirmation, single concentration; shares compounds with Gli-Sufu antag; Sufu-KO-LIGHT cells, Gli luciferase reporter, luminescence; inhibition, % at 5 µM; hit rate 40% among 2,500;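 active means mean inhibition at 5 µM reaching about 45%, limit read from the data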;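 further: plate controls were DMSO-treated cells for no effect and wells lacking cells for full effect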
Gli cytotox – cytotoxic in Gli-SUFU antagonist counter-screen; shares compounds with Gli-Sufu antag; Sufu-KO-LIGHT cells cytotoxicity, ATP luminescence; cytotoxicity, % at 5 µM; hit rate 32% among 2,500;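 active means mean cytotoxicity at 5 µM above about 25%, limit read from the data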;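 further: cells exposed to compound overnight for roughly 16 to 18 hours; plate controls were DMSO wells with cells for no effect and medium without cells for full effect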
Wnt3a counter – Wnt3a reporter inhibition counter-screen. shares compounds with Gli-Sufu antag. Wnt-LIGHT cells, Wnt3a-driven luciferase reporter, luminescence. inhibition, % at 6.25 µM. hit rate 20% among 2,500;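 active means mean inhibition above about 25%, limit read from the data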
The depositor's hits bear a star; · = not tested or not shown. In the library only some 1.3% were active in any assay of this set; here they are far more common.

SMILES	NCOA2 inhibitor	NR5A2 inv ag	NCOA1 inh	NCOA3 inh	COUP-TFII inh	Gli-Sufu antag	Gli antag conf	Gli cytotox	Wnt3a counter
O=C(NCCN1CCC(Cc2ccccc2)CC1)C1CCCN(S(=O)(=O)c2ccccc2[N+](=O)[O-])C1 (stereo not drawn)	32	·	·	·	31	·	·	·	·
Cc1cc(C(=O)NC2CCCc3c2cnn3-c2ccc(C)c(C)c2)no1 (stereo not drawn)	3	2	10	-16	17	17	·	·	·
Cc1cccc(NC(=O)Cn2cc(C(=O)C3CC3)c3ccccc32)c1C	18	1	-5	25	22	80*	83*	33*	-13
COC(=O)[C@@]12CCCCC3=C1N(CCC3)C(=O)[C@H]2CC(=O)N1CCC(c2ccccc2)CC1	-8	·	·	·	14	·	·	·	·
Cc1ccc(N/C(N)=N/c2nc(C)cc(C)n2)cc1	-1	7	-4	36	3	44	·	·	·
O=C(Nc1ccc(OCCO)cc1)c1csc([C@@H]2O[C@H](CO)[C@H](O)[C@H](O)[C@H]2O)n1	-15	3	-6	-4	2	·	·	·	·
CCOC(=O)N1CCN(C(=O)CCCCCn2c(=S)[nH]c3ccsc3c2=O)CC1	17	-13	-12	6	-5	69*	27	2	26*
C#CCCCN([C@@H](CC(C)C)C(=O)OC)S(=O)(=O)c1ccccc1Br	18	·	·	·	-24	·	·	·	·
Cc1cccc(NC(=O)CSc2nnc(SCc3ccc(Cl)cc3)s2)c1	3	·	·	·	-2	·	·	·	·
CC(Oc1cccc2c1OC(C)(C)C2)C(=O)O (stereo not drawn)	1	9	-8	3	-10	96*	10	-7	12
CSc1nc(N2CCN(c3ccccc3)CC2)cc(N2CCN(c3ccccc3)CC2)n1	-8	1	-1	-9	-5	-8	·	·	·
CNc1ccccc1C(C)(C)c1cc(-c2cccc(OC)c2)no1	4	25	4	13	32	71*	76*	42*	22
O=[N+]([O-])c1ccc(O)c(/C=N/Nc2ncnc3c2cnn3-c2ccccc2)c1	-35	2	0	14	-15	58*	·	·	·
COc1cc(C(NC(=O)C(F)(F)F)C2CCCC=C2c2ccccc2)cc(OC)c1OC (stereo not drawn)	2	·	·	·	-1	·	·	·	·
COc1ccc(C(=O)NNC(=O)CCC(=O)Nc2ccc(C)cc2C)cc1	0	2	-7	3	-19	4	·	·	·
Cc1cccc(C)c1NC(=O)CN(C)C(=O)c1cccc(S(=O)(=O)N2CCN(c3ccccc3)CC2)c1	-6	4	-9	16	23	13	·	·	·
C/C(=N\NC(=O)c1ccn(C)n1)c1ccc(NC(=O)C2CCCC2)cc1	-39	-102	-71	-38	-41	2	·	·	·
CCN1CCCC1CNc1ncnc2c1[nH]c1ccc(Cl)cc12 (stereo not drawn)	1	-9	-8	-7	-9	52	40	13	-95
Cc1ccc2c(c1)C(=O)CC(O)(C(F)F)O2 (stereo not drawn)	-26	-15	3	19	-5	55*	11	-1	9
COCCNC(=O)CSCc1nc(-c2ccc(SC)cc2)oc1C	2	-17	-7	-2	1	55*	66*	12	8
CC(=O)c1ccc(NC(=O)CSc2nnc(Cn3cnc4ccccc43)o2)cc1	4	27	-10	16	2	0	·	·	·
CN(C)c1ccc(C(=O)N2CCNC(=O)C2CC(=O)Nc2ccc(F)cc2)cc1 (stereo not drawn)	-16	-15	-1	-1	4	95*	17	3	-6
O=C(/C=C/c1ccc(S(=O)(=O)N2CCOCC2)cc1)NCc1ccccc1F	-4	8	-3	3	33	52	33	9	-5
CCC1=Nc2cc(C(=O)NCc3ccco3)ccc2Sc2ccc(C)cc21	14	23	-5	16	-74	57*	62*	59*	7
COC(=O)c1c(-n2cnnn2)sc(C)c1C	-12	6	0	6	9	50	20	2	-41
SMILES	NCOA2 inhibitor	NR5A2 inv ag	NCOA1 inh	NCOA3 inh	COUP-TFII inh	Gli-Sufu antag	Gli antag conf	Gli cytotox	Wnt3a counter
O=C(CSc1nnc(-c2cccs2)o1)Nc1cc(Cl)cc(Cl)c1	-44	·	·	·	-50	·	·	·	·
COc1ccccc1NC(=O)CN(c1ccc(C)cc1)S(=O)(=O)c1c(C)n[nH]c1C	2	11	-10	21	-1	56*	20	5	-25
CNS(=O)(=O)c1cccc(C(=O)OCC(=O)c2cc(C)n(CC3CCCO3)c2C)c1 (stereo not drawn)	-48	-27	-32	-20	20	51	68*	-3	-10
CC(=O)N1CCOc2ccc(S(=O)(=O)NC(C)c3ccccc3)cc21 (stereo not drawn)	15	12	10	28	13	61*	24	-6	1
COc1ccccc1C(=O)NC(=S)/C=C1/N(C)c2ccccc2C1(C)C	8	8	14	24	6	78*	34	26*	-9
CCOC(=O)CNC(=O)c1c(C)nn(-c2ccccc2)c1Cl	-16	16	-34	-3	-5	95*	12	22	-11
CCOC(=O)C1=NOC(C(C)=O)(C(=O)N2CCOCC2)C1 (stereo not drawn)	20	·	·	·	0	·	·	·	·
CC(C)C(=O)N1CCN(c2nc3ccc(Cl)cc3s2)CC1	-24	-78	-71	-34	-4	-82	·	·	·
CCOC(=O)c1cccc(NC(=O)C2CCCN2S(=O)(=O)c2cccc3cccnc23)c1 (stereo not drawn)	7	-4	-29	3	0	0	·	·	·
Cc1nc2ccccc2c(N)c1C(=O)/C=C/c1ccccc1	25	35	29	30	12	61*	15	-2	-55
COC(=O)[C@]12C[C@H](CC(=O)N3CCN(C(=O)c4ccco4)CC3)C(=O)N(Cc3ccc(Cl)cc3Cl)C1=C[C@H](COCc1ccccc1)O[C@@H]2C	2	·	·	·	34	·	·	·	·
Cc1[nH]n(-c2ccccc2)c(=O)c1N=Nc1ccccc1O	10	19	-4	25	25	55	55*	34*	74*
C=CCn1c(C)cc(C2=NNC(=NC(C)(C)C)SC2)c1C	39	22	47	58	58*	72*	75*	50*	98*
Nn1c(SCC(=O)NC2CCS(=O)(=O)C2)nc2scc(-c3ccccc3)c2c1=O (stereo not drawn)	-9	6	8	2	-24	50	23	-5	1
O=C(NCCc1c[nH]c2ccccc12)OCc1cn(-c2ccc(F)cc2)nn1	20	·	·	·	-20	·	·	·	·
